DAPI nuclei signal change (viability), lower = more cytotoxic and inhibition data for 51 compounds are collected here from PubChem BioAssay AID651582 (Sanford-Burnham Center for Chemical Genomics, 2012).

Several values for one entry are separate records, joined by “and”; a condition that tells them apart may be missing. Identical values can stand only once. Hit rate of the full screen: of about 230,000 compounds, about 1,500 (0.65%) were called active.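 Rule for the calls: active = pattern-corrected inhibition of lipid staining of at least 50% with the nuclear-stain viability signal not falling by more than 50%; inactive = the rest, inconclusive results apart.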 Only a selection was taken, and actives are over-represented in it overall.

The nature of this test: TAG lipid buildup reduction in H9c2 cells – cell-based, uHTS, fluorescence, primary screen (AID 651582).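 For inhibition: 0% = DMSO wells and 100% = triacsin C control wells.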 As to conditions: Nile Red lipid (TAG) fluorescence, at 12.5 µM, cells loaded with 200 µM oleic acid; DAPI nuclei signal change (viability), lower = more cytotoxic: measured here: DAPI nuclei count viability; inhibition: stronger effect = higher value.
Take `COC(=O)C1C(=O)c2c([nH]c(C(=O)OCCSC)c2C)CC1C` (configuration not stated): the DAPI nuclei signal change (viability), lower = more cytotoxic was -3.66% and the inhibition was 1.54% (inactive).

Consider `Cc1ccc(OCCNC(=O)c2cccc(S(=O)(=O)N3CCN(Cc4ccccc4)CC3)c2)cc1`, for which the DAPI nuclei signal change (viability), lower = more cytotoxic was 3.36% and the inhibition was -7.75% (inactive).

With `CCN1C(=O)/C(=C\N2CCOCC2)SC1=S`, the DAPI nuclei signal change (viability), lower = more cytotoxic was 1.56% and the inhibition is 1.92% (inactive).

Consider `CC[C@]1(c2ccccc2OC)C(=O)N(C(=O)OC)N1C(=O)OC`, for which the DAPI nuclei signal change (viability), lower = more cytotoxic turned out to be 11% and the inhibition is -4.89% (inactive).

Regarding `CCN(CC(=O)Nc1ccc(NC(C)=O)cc1)C(=O)CSC(=S)N1CCCC1`, the DAPI nuclei signal change (viability), lower = more cytotoxic is -7.39% and the inhibition was -13.5% (inactive).

Consider `COC(=O)c1ccc(-c2c(-c3ccccc3)ncc3cc(OC)c(OC)cc23)cc1`, for which the DAPI nuclei signal change (viability), lower = more cytotoxic is -46.2% and the inhibition is 70.6% (active).

Consider `COC(=O)c1ccc(NCc2cc(O)ccc2O)cc1`, for which the DAPI nuclei signal change (viability), lower = more cytotoxic was -40.6% and the inhibition was 54.7% (active).

`CCN1C(=O)/C(=C2/Sc3ccccc3N2CCCS(=O)(=O)O)SC1=S`: the DAPI nuclei signal change (viability), lower = more cytotoxic was 12.7% and -2.03%; the inhibition was -9.06% (inactive) and 5.16% (inactive).

For `COc1ccc(NC(=O)c2cc(-c3ccc(C)cc3)on2)cc1`, the DAPI nuclei signal change (viability), lower = more cytotoxic came to 4.01% and the inhibition was -3.75% (inactive).

Regarding `COc1ccc(-c2ccc(CN3C(CC(C)C)C(=O)N(Cc4cn(CC5CCCCC5)nn4)CCS3(=O)=O)cc2)cn1` (configuration not stated), the DAPI nuclei signal change (viability), lower = more cytotoxic was -15.9% and the inhibition was 31% (inactive).

Regarding `COc1ccc(OC)c(NC(=O)C2CCCN2S(=O)(=O)c2ccc3c(c2)CC(C)N3C(C)=O)c1` (configuration not stated), the DAPI nuclei signal change (viability), lower = more cytotoxic is -10.6% and the inhibition is -4.08% (inactive).

On to `C=CCn1c(SCc2c(C)noc2C)nc2sc3c(c2c1=O)CCC(C)C3` (configuration not stated), for which the DAPI nuclei signal change (viability), lower = more cytotoxic was -30.5% and the inhibition was 85.1% (active).

For the compound `COc1ccc(CC(=O)Nc2ccc(-c3nnc(-c4ccc(C)cc4)o3)cc2)cc1`, the DAPI nuclei signal change (viability), lower = more cytotoxic is 2.81% and the inhibition was 59.2% (active).

Take `COc1ccccc1NC1=NC2(CCCC2)N=C(N)N1`: the DAPI nuclei signal change (viability), lower = more cytotoxic turned out to be -8.79% and the inhibition was 8.65% (inactive).

`CC1=C(C(=O)Nc2cccc(C(=O)NCC(C)c3ccccc3)c2)SCCO1` (configuration not stated): the DAPI nuclei signal change (viability), lower = more cytotoxic was -4.49% and the inhibition is 4.45% (inactive).

With `N#Cc1ccc(Oc2ccc(C(F)(F)F)cc2NC(=O)c2ccc(F)cc2)cc1`, the DAPI nuclei signal change (viability), lower = more cytotoxic was 4.06% and the inhibition was -7.23% (inactive).

Take `COc1ccc(C(O)c2nc(-c3ccc(OC)nc3)cs2)cc1` (configuration not stated): the DAPI nuclei signal change (viability), lower = more cytotoxic is 4.55% and the inhibition is -44.6% (inactive).

For `O=C(CCN1CCN(C/C=C/c2ccccc2)CC1)Nc1cccc(F)c1`, the DAPI nuclei signal change (viability), lower = more cytotoxic amounted to 11.8% and the inhibition is 13.2% (inactive).

As to `Cc1ccsc1/C=N/Nc1ccc(Cl)nn1`, the DAPI nuclei signal change (viability), lower = more cytotoxic was -14% and the inhibition was 5.97% (inactive).

Consider `O=C(C[C@H]1C[C@H](C(=O)N2CCOCC2)[C@@]2(CCC3CCCC3)c3[nH]c4ccc(Cl)cc4c3CCN2C1=O)NCc1ccco1`, for which the DAPI nuclei signal change (viability), lower = more cytotoxic came out at 8.62% and the inhibition is 28.1% (inactive).

As for `Cc1[nH]c2ccccc2c1C(=O)C(=O)NCc1nnnn1-c1cccc(F)c1`, the DAPI nuclei signal change (viability), lower = more cytotoxic was 9.45% and the inhibition is -12.5% (inactive).

With `O=C(Cn1cnc2c(OCc3ccccc3)ncnc21)NCCCn1ccnc1`, the DAPI nuclei signal change (viability), lower = more cytotoxic is 9.45% and the inhibition is -7.19% (inactive).

As for `O=[N+]([O-])c1cccc(C=NN=Cc2ccccc2O)c1`, the DAPI nuclei signal change (viability), lower = more cytotoxic is -6.09% and the inhibition was 3.14% (inactive).

Consider `COc1ccccc1C1C2=C(COC2=O)Nc2cc3c(cc21)OCO3` (configuration not stated), for which the DAPI nuclei signal change (viability), lower = more cytotoxic was -19.2% and the inhibition is 58.6% (active).

As for `COc1ccc(C(=O)N(C)Cc2ccc(OC)c(OC)c2OC)cc1S(=O)(=O)N1CCOCC1`, the DAPI nuclei signal change (viability), lower = more cytotoxic came out at -5.3% and the inhibition is 8.22% (inactive).

Turning to `COc1cc(Cl)c(C)cc1NC(=O)CSc1nnc(CN2CCCC2)o1`, the DAPI nuclei signal change (viability), lower = more cytotoxic stood at 4.62% and the inhibition is 1.12% (inactive).

As to `COc1cccc(-n2c(=S)sc3c(=O)n(-c4ccccc4OC)c(SCC4OCCO4)nc32)c1`, the DAPI nuclei signal change (viability), lower = more cytotoxic came out at -13.5% and the inhibition was 20.8% (inactive).

For the compound `COc1ccc(C(CNC(=O)c2cccc(S(=O)(=O)Nc3ccc(Br)cc3)c2)N(C)C)cc1` (configuration not stated), the DAPI nuclei signal change (viability), lower = more cytotoxic was 7.9% and the inhibition was -15.7% (inactive).

As to `Cc1cccc(-n2ncc(Cl)c(Cl)c2=O)c1`, the DAPI nuclei signal change (viability), lower = more cytotoxic is -35.3% and the inhibition was 75.4% (active).

Consider `CC(=O)CC(CC(=O)NC1CCCCC1)c1ccccc1` (configuration not stated), for which the DAPI nuclei signal change (viability), lower = more cytotoxic was 1.1% and the inhibition was 2.67% (inactive).

Consider `COc1ccc(-c2cc(NC=O)c3ncc(-c4ccccc4)n3c2)cc1OC`, for which the DAPI nuclei signal change (viability), lower = more cytotoxic came to -14.8% and the inhibition was 19.6% (inactive).

Consider `COc1ccc(CNC(=O)C[C@H]2C[C@H](C(=O)N3CCOCC3)[C@@]3(CCC4CCCC4)c4[nH]c5ccc(Cl)cc5c4CCN3C2=O)cc1OC`, for which the DAPI nuclei signal change (viability), lower = more cytotoxic was 0.251% and the inhibition is 63.8% (active).

With `COc1cccc(NC(=O)CN(C)C(=O)c2ccccc2CCc2ccccc2)c1`, the DAPI nuclei signal change (viability), lower = more cytotoxic is -2.81% and the inhibition is 1.2% (inactive).

Consider `C=CC(=O)Nc1ccc(Nc2ccnc(Nc3ccc(N4CCN(C)CC4)cc3)n2)cc1`, for which the DAPI nuclei signal change (viability), lower = more cytotoxic turned out to be -47% and the inhibition is 88.2% (active).

As to `C=CCOC(=O)N1CCC2CC1c1cc(-c3ccc(OC)cc3)ccc12` (configuration not stated), the DAPI nuclei signal change (viability), lower = more cytotoxic is 8.41% and the inhibition was -34.5% (inactive).

On to `Cc1ccc(/C=N/NC(=O)CN2CCN(Cc3ccccc3)CC2)s1`, for which the DAPI nuclei signal change (viability), lower = more cytotoxic is 1.3% and the inhibition was 2.92% (inactive).

Consider `Cc1nnc(N/N=C/c2cccs2)[nH]c1=O`, for which the DAPI nuclei signal change (viability), lower = more cytotoxic was 4.89% and the inhibition is 29.3% (inactive).

On to `Cc1onc(-c2c(F)cccc2Cl)c1C(=O)OCC(=O)N1C(C)CCCC1C` (configuration not stated), for which the DAPI nuclei signal change (viability), lower = more cytotoxic is -2.4% and the inhibition is 8.89% (inactive).

Consider `CCC1CCCCN1C(=S)NC(=O)c1ccco1` (configuration not stated), for which the DAPI nuclei signal change (viability), lower = more cytotoxic worked out at -3.85% and the inhibition is -2.4% (inactive).

With `C=C1CCC(N(O)c2cc(C)on2)C(=C)CCC2C1CC2(C)C` (configuration not stated), the DAPI nuclei signal change (viability), lower = more cytotoxic was 2.7% and the inhibition is -2.19% (inactive).

As to `CS(=O)(=O)c1ccc(C(=O)NNC(=O)c2cccs2)cc1`, the DAPI nuclei signal change (viability), lower = more cytotoxic was found to be -4.79% and the inhibition is -4.25% (inactive).

On to `CN(C(=O)c1cccc(NC(=O)Cc2ccc(NC(=O)C3CCN(C(=O)C4CCCCC4)CC3)cc2)c1)C1CCC1`, for which the DAPI nuclei signal change (viability), lower = more cytotoxic is -0.027% and the inhibition was -1.1% (inactive).

Regarding `COc1ccc2sc(-c3ccc(S(C)(=O)=O)cc3)c(C#Cc3cncn3C)c2c1`, the DAPI nuclei signal change (viability), lower = more cytotoxic was 54.1% and the inhibition is 93.5% (active).

For `Cc1cccc(NC(=O)c2cccc(C(F)(F)F)c2)c1`, the DAPI nuclei signal change (viability), lower = more cytotoxic was determined as -13.3% and the inhibition is -0.148% (inactive).

`CCCC[C@H]1COCCS(=O)(=O)N1Cc1cccc(Cl)c1`: the DAPI nuclei signal change (viability), lower = more cytotoxic is -5.51% and the inhibition was 5.89% (inactive).

Take `CCN(CC)S(=O)(=O)c1ccc(N2CCOCC2)c(NC(=O)c2ccc(=O)n(C)n2)c1`: the DAPI nuclei signal change (viability), lower = more cytotoxic was -1.89% and the inhibition was 5.11% (inactive).

`O=C(Nc1ccc(OC(F)(F)F)cc1)c1ccc2c(c1)no[n+]2[O-]`: the DAPI nuclei signal change (viability), lower = more cytotoxic is -44.5% and the inhibition is 57.3% (active).

`CC1C(=O)N(Cc2cn(CC3CCCCC3)nn2)CCS(=O)(=O)N1Cc1ccc(-c2cccc(N(C)C)c2)cc1` (configuration not stated): the DAPI nuclei signal change (viability), lower = more cytotoxic was -0.553% and the inhibition is -17.1% (inactive).

On to `CNC(=O)c1ccc(NC(=O)c2cccc(C(F)(F)F)c2)cc1`, for which the DAPI nuclei signal change (viability), lower = more cytotoxic turned out to be -4.98% and the inhibition was -1.2% (inactive).

As to `COc1cc(C#Cc2ccc3cc(CCCO)oc(=O)c3c2)cc(OC)c1`, the DAPI nuclei signal change (viability), lower = more cytotoxic was determined as -19.9% and the inhibition was 46.6% (inactive).

Consider `O=c1cc(N2CCN(Cc3ccccc3)CC2)c(-c2ccccc2)n[nH]1`, for which the DAPI nuclei signal change (viability), lower = more cytotoxic worked out at -7.21% and the inhibition is 20.7% (inactive).

For orientation: inhibition means the drop in the measured response relative to a control, in per cent.
